From PubChem BioAssay (NCATS)
Inconclusive results are not listed. Values without a mark were called inactive. Active and inactive are the calls of the source. The call rests on the fitted dose curve; in most records, active means well fitted inhibition curve with a large enough effect; inconclusive means small, poorly fitted or top-dose-only effect; inactive means flat fitted curve, though single readings scatter.

Tested on: CP201
Assay: qHTS profiling for inhibitors of Plasmodium falciparum proliferation (AID 504749); further: nearly all actives have a fitted effect of over 60% in size;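 on activity, negative = inhibition: 0% = DMSO vehicle and full inhibition = artemisinin control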
Conditions: P. falciparum in erythrocytes, SYBR Green DNA, 72 h; series mostly up to 28.7 µM; activity, negative = inhibition: at the top concentration
Procedure, shortened: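 Infected RBCs, 0.3% parasitemia/2.5% Hct final; cpd 72 h, 37 C, 5% CO2; lysis buffer with saponin/triton/SYBR Green I, o/n RT dark; FI 485/535; norm. to artemisinin (0.29 uM) and DMSO.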
Potency means the concentration at half of the fitted maximal effect.

| Structure (SMILES) | activity, negative = inhibition | Potency |
| --- | --- | --- |
| CC(C)OC(=O)C(C(=O)OC(C)C)=C1SC=CS1 | -6.33% |  |
| CC[C@H](NC(C)C)[C@H](O)c1ccc(O)c2[nH]c(=O)ccc12 | 0.647% |  |
| NC(=O)c1cccnc1 | -3.88% |  |
| Cc1ccnc2c1NC(=O)c1cccnc1N2C1CC1 | 4.21% |  |
| O=P(O)(O)C(O)(Cc1cccnc1)P(=O)(O)O | 3.77% |  |
| CCc1c2c(nc3ccc(OC(=O)N4CCC(N5CCCCC5)CC4)cc13)-c1cc3c(c(=O)n1C2)COC(=O)[C@]3(O)CC | -2.06% |  |
| C#CCN[C@@H]1CCc2ccccc21 | -3.67% |  |
| CNS(=O)(=O)Cc1ccc2[nH]cc(CCN(C)C)c2c1 | 2.61% |  |
| Cc1noc(NS(=O)(=O)c2ccc(N)cc2)c1C | -1.77% |  |
| COc1c(N2CCNC(C)C2)c(F)cc2c(=O)c(C(=O)O)cn(C3CC3)c12 (stereo not given) | -9.84% |  |
| CCCN[C@H]1CCc2nc(N)sc2C1 | -4.07% |  |
| CN1CCN(c2c(F)cc3c(=O)c(C(=O)O)cn4c3c2OCN4C)CC1 | -2.47% |  |
| COc1cc(NCc2ccc3nc(N)nc(N)c3c2C)cc(OC)c1OC |  | 4780 nM (active) |
| Cc1cccc(Nc2ccncc2S(=O)(=O)NC(=O)NC(C)C)c1 | -2.98% [at 12.8 µM] |  |
| CC1=NN(c2ccccc2)C(=O)C1 | -8.46% |  |
| CCN(C)C(=O)Oc1cccc([C@H](C)N(C)C)c1 | 1.72% |  |
| CN(C)c1ccc(C(=C2C=CC(=[N+](C)C)C=C2)c2ccc(N(C)C)cc2)cc1 |  | 1200 nM (active) |
| NCCCC(O)(P(=O)(O)O)P(=O)(O)O | 0.891% |  |
| COc1ccc(C(=O)CC(=O)c2ccc(C(C)(C)C)cc2)cc1 | -4.05% |  |
| Cn1nnc2c(C(N)=O)ncn2c1=O | -7.6% |  |
